# Results published in paper PMC9911399, “Two distinct binding modes provide the RNA-binding protein RbFox with extraordinary sequence specificity”.
# Numbering of substitutions follows the chain as printed; changes in the protein carry UniProt numbers. Over roughly 16,000 sequences, “ka relative to ugcaugu” has its median near 0.0091; the highest 2% begin near 0.032. For the sample, the highest values were picked, then their nearest neighbours and some sequences at random.
# B1: UCCGGCA (DNA:RNA)
# RNA: GGGAGACCGGAAUUCAGAUUGUCCUCCGGCAUUAAAUCCCGUCGUAGCCACCA
# DNA 1: CAATCTGAATTCCGGTCTCCC
# DNA 2: TGGTGGCTACGACGGGATT
# B2: ACUUCCC (DNA:RNA)
# RNA: B1 RNA with U25A, C27U, G28U, G29C, A31C
# DNA 1: CAATCTGAATTCCGGTCTCCC
# DNA 2: TGGTGGCTACGACGGGATT
# B3: ACGCCGU (DNA:RNA)
# RNA: B1 RNA with U25A, C27G, G28C, G29C, C30G, A31U
# DNA 1: CAATCTGAATTCCGGTCTCCC
# DNA 2: TGGTGGCTACGACGGGATT
# B4: UGCCAAA (DNA:RNA)
# RNA: B1 RNA with C26G, G28C, G29A, C30A
# DNA 1: CAATCTGAATTCCGGTCTCCC
# DNA 2: TGGTGGCTACGACGGGATT
# B5: GAGAGCA (DNA:RNA)
# RNA: B1 RNA with U25G, C26A, C27G, G28A
# DNA 1: CAATCTGAATTCCGGTCTCCC
# DNA 2: TGGTGGCTACGACGGGATT
# B6: GAGCAUC (DNA:RNA)
# RNA: GGGAGACCGGAAUUCAGAUUGUCCGAGCAUCUUAAAUCCCGUCGUAGCCACCA
# DNA 1: CAATCTGAATTCCGGTCTCCC
# DNA 2: TGGTGGCTACGACGGGATT
# B7: GAGCAGA (DNA:RNA)
# RNA: B6 RNA with U30G, C31A
# DNA 1: CAATCTGAATTCCGGTCTCCC
# DNA 2: TGGTGGCTACGACGGGATT
# B8: GAGCACC (DNA:RNA)
# RNA: B6 RNA with U30C
# DNA 1: CAATCTGAATTCCGGTCTCCC
# DNA 2: TGGTGGCTACGACGGGATT
# B9: GAGCACG (DNA:RNA)
# RNA: B6 RNA with U30C, C31G
# DNA 1: CAATCTGAATTCCGGTCTCCC
# DNA 2: TGGTGGCTACGACGGGATT
# B10: GAGCAUG (DNA:RNA)
# RNA: B6 RNA with C31G
# DNA 1: CAATCTGAATTCCGGTCTCCC
# DNA 2: TGGTGGCTACGACGGGATT
# B11: UUGCUAA (DNA:RNA)
# RNA: B6 RNA with G25U, A26U, A29U, U30A, C31A
# DNA 1: CAATCTGAATTCCGGTCTCCC
# DNA 2: TGGTGGCTACGACGGGATT
# B12: CGACAAG (DNA:RNA)
# RNA: B6 RNA with G25C, A26G, G27A, U30A, C31G
# DNA 1: CAATCTGAATTCCGGTCTCCC
# DNA 2: TGGTGGCTACGACGGGATT
# B13: CCAUGCU (DNA:RNA)
# RNA: B1 RNA with U25C, C27A, G28U, A31U
# DNA 1: CAATCTGAATTCCGGTCTCCC
# DNA 2: TGGTGGCTACGACGGGATT
# B14: UUGCAGA (DNA:RNA)
# RNA: B6 RNA with G25U, A26U, U30G, C31A
# DNA 1: CAATCTGAATTCCGGTCTCCC
# DNA 2: TGGTGGCTACGACGGGATT
# B15: AUCCACG (DNA:RNA)
# RNA: B6 RNA with G25A, A26U, G27C, U30C, C31G
# DNA 1: CAATCTGAATTCCGGTCTCCC
# DNA 2: TGGTGGCTACGACGGGATT
# B16: UUGCACG (DNA:RNA)
# RNA: B6 RNA with G25U, A26U, U30C, C31G
# DNA 1: CAATCTGAATTCCGGTCTCCC
# DNA 2: TGGTGGCTACGACGGGATT
# B17: AUGCACC (DNA:RNA)
# RNA: B6 RNA with G25A, A26U, U30C
# DNA 1: CAATCTGAATTCCGGTCTCCC
# DNA 2: TGGTGGCTACGACGGGATT
# B18: AUGCAUC (DNA:RNA)
# RNA: B6 RNA with G25A, A26U
# DNA 1: CAATCTGAATTCCGGTCTCCC
# DNA 2: TGGTGGCTACGACGGGATT
# B19: UAGCACC (DNA:RNA)
# RNA: B6 RNA with G25U, U30C
# DNA 1: CAATCTGAATTCCGGTCTCCC
# DNA 2: TGGTGGCTACGACGGGATT
# B20: AUGCAUA (DNA:RNA)
# RNA: B6 RNA with G25A, A26U, C31A
# DNA 1: CAATCTGAATTCCGGTCTCCC
# DNA 2: TGGTGGCTACGACGGGATT
# B21: AUGCAUG (DNA:RNA)
# RNA: B6 RNA with G25A, A26U, C31G
# DNA 1: CAATCTGAATTCCGGTCTCCC
# DNA 2: TGGTGGCTACGACGGGATT
# B22: UACCACG (DNA:RNA)
# RNA: B6 RNA with G25U, G27C, U30C, C31G
# DNA 1: CAATCTGAATTCCGGTCTCCC
# DNA 2: TGGTGGCTACGACGGGATT
# B23: UAGCACG (DNA:RNA)
# RNA: B6 RNA with G25U, U30C, C31G
# DNA 1: CAATCTGAATTCCGGTCTCCC
# DNA 2: TGGTGGCTACGACGGGATT
# B24: UUGCACC (DNA:RNA)
# RNA: B6 RNA with G25U, A26U, U30C
# DNA 1: CAATCTGAATTCCGGTCTCCC
# DNA 2: TGGTGGCTACGACGGGATT
# B25: AUGCACG (DNA:RNA)
# RNA: B6 RNA with G25A, A26U, U30C, C31G
# DNA 1: CAATCTGAATTCCGGTCTCCC
# DNA 2: TGGTGGCTACGACGGGATT
# B26: GUCCCAA (DNA:RNA)
# RNA: B6 RNA with A26U, G27C, A29C, U30A, C31A
# DNA 1: CAATCTGAATTCCGGTCTCCC
# DNA 2: TGGTGGCTACGACGGGATT
# B27: CAUUACG (DNA:RNA)
# RNA: B6 RNA with G25C, G27U, C28U, U30C, C31G
# DNA 1: CAATCTGAATTCCGGTCTCCC
# DNA 2: TGGTGGCTACGACGGGATT
# B28: UCACUCG (DNA:RNA)
# RNA: B1 RNA with C27A, G28C, G29U, A31G
# DNA 1: CAATCTGAATTCCGGTCTCCC
# DNA 2: TGGTGGCTACGACGGGATT
# B29: GUGCACG (DNA:RNA)
# RNA: B6 RNA with A26U, U30C, C31G
# DNA 1: CAATCTGAATTCCGGTCTCCC
# DNA 2: TGGTGGCTACGACGGGATT
# B30: ACGUGCG (DNA:RNA)
# RNA: B1 RNA with U25A, C27G, G28U, A31G
# DNA 1: CAATCTGAATTCCGGTCTCCC
# DNA 2: TGGTGGCTACGACGGGATT
# B31: GUGCACC (DNA:RNA)
# RNA: B6 RNA with A26U, U30C
# DNA 1: CAATCTGAATTCCGGTCTCCC
# DNA 2: TGGTGGCTACGACGGGATT
# B32: AGGUCUC (DNA:RNA)
# RNA: B6 RNA with G25A, A26G, C28U, A29C
# DNA 1: CAATCTGAATTCCGGTCTCCC
# DNA 2: TGGTGGCTACGACGGGATT
# Molecular target: T1, RBFOX1 RRM (Homo sapiens, UniProt Q9NWB1 109-208)
# T1 sequence: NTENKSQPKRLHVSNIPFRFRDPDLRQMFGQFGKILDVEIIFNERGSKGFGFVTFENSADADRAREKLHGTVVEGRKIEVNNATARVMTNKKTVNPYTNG
# Test: EMSA; HiTS-Eq, 1 nM pool, 10 min; buffer printed only for the single-RNA assays: 10 mM Tris pH 7.5, 150 mM NaCl, 3.4 mM EDTA, 0.001% NP-40, 30 C
# Settings: tags: His6 N-terminal (pET28a); label: 5' 32P
# Outline: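 Purified RbFox RRM (wild type or mutant) was equilibrated for 10 min in 50 µL with 1 nM of a 5′-radiolabelled pool of RNA with 7 randomized nucleotides, its flanks annealed to DNA oligonucleotides, across increasing protein concentrations. Free RNA was separated by 8% native PAGE, excised, reverse-transcribed, PCR-barcoded and sequenced on an Illumina HiSeq 2500. Relative association constants came from read-count changes of each variant against the control reaction, normalised to the cognate motif.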
row,Binder,binding signal
1,B1,0.0141 KA relative to UGCAUGU
2,B2,0.00296 KA relative to UGCAUGU
3,B3,0.00555 KA relative to UGCAUGU
4,B4,0.0103 KA relative to UGCAUGU
5,B5,0.0187 KA relative to UGCAUGU
6,B6,0.018 KA relative to UGCAUGU
7,B7,0.0147 KA relative to UGCAUGU
8,B8,0.00895 KA relative to UGCAUGU
9,B9,0.0394 KA relative to UGCAUGU
10,B10,0.713 KA relative to UGCAUGU
11,B11,0.00861 KA relative to UGCAUGU
12,B12,0.00637 KA relative to UGCAUGU
13,B13,0.00802 KA relative to UGCAUGU
14,B14,0.018 KA relative to UGCAUGU
15,B15,0.0022 KA relative to UGCAUGU
16,B16,0.692 KA relative to UGCAUGU

row,Binder,binding signal
1,B17,0.0115 KA relative to UGCAUGU
2,B18,0.015 KA relative to UGCAUGU
3,B19,0.0118 KA relative to UGCAUGU
4,B20,0.00891 KA relative to UGCAUGU
5,B21,0.911 KA relative to UGCAUGU
6,B22,0.00532 KA relative to UGCAUGU
7,B23,0.0464 KA relative to UGCAUGU
8,B24,0.0149 KA relative to UGCAUGU
9,B25,0.361 KA relative to UGCAUGU
10,B26,0.00597 KA relative to UGCAUGU
11,B27,0.00857 KA relative to UGCAUGU
12,B28,0.00518 KA relative to UGCAUGU
13,B29,0.62 KA relative to UGCAUGU
14,B30,0.0166 KA relative to UGCAUGU
15,B31,0.0178 KA relative to UGCAUGU
16,B32,0.0131 KA relative to UGCAUGU
